Bioassay records (PubChem)
A selection: hits, their analogues and other compounds. The true share with any hit is near 2.9%.
MEKK3 PB1 HTS – MEKK3-MEK5 PB1 interaction, increase or decrease | binding response (% of control), % at 10 µM | AID 1529 | 290,000 tested, 1.4% active | bead-based flow cytometry, Alexa488-MEK5 binding to MEKK3; actives lie on both sides; 0 = blocked by unlabeled MEK5, 100 = vehicle | Q99759;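 active means binding response more than 3 SD above or below the average of its plate-row segment, actives on both sides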;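 further: Alexa488 bead fluorescence after subtracting the streptavidin-only scavenger bead signal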
Target sequence (Q99759 whole entry, looked up): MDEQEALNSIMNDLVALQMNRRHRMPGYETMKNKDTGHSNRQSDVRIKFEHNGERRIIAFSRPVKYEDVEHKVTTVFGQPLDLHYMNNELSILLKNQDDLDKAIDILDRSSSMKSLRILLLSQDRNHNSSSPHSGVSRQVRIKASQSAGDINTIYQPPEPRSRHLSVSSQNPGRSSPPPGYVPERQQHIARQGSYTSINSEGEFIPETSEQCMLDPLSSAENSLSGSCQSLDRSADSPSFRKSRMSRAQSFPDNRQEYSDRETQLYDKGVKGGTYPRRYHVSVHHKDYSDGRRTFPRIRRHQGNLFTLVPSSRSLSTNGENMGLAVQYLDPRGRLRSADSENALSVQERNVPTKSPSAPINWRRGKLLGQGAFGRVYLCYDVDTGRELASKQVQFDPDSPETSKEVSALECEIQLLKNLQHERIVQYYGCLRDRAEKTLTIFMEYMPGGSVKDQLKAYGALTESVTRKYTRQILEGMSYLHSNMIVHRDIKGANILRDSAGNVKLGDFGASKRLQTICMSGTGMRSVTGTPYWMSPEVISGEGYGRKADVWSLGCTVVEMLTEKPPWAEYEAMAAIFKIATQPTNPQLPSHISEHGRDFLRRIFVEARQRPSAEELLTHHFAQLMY
GRK2 inh – inhibitors of human GRK2 displacing RNA aptamer; inhibition of aptamer binding, % at 10 µM; AID 488847; bead flow cytometry, FAM-aptamer displacement from GRK2; P25098; 330,000 tested, 0.59% active;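 active means inhibition of aptamer binding above 40%, roughly 3 SD of noise, on plates passing a quality check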;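 further: median bead fluorescence of bound FAM aptamer so fluorescent compounds give negative values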
MEKK2 WT-MEK5 – raises or lowers MEK5 binding to wildtype human MEKK2 PB1 domain. Q9Y2U5. bead flow cytometry, Alexa488-MEK5 binding to MEKK2 WT; actives lie on both sides. binding response (% of control), % at 10 µM. 290,000 tested, 1.1% active; in the data active means binding response below about 67% or above about 130%
MEKK2 mut-MEK5 – signal of MEK5 binding to mutant human MEKK2 PB1 domain | 290,000 tested, 0.35% active | bead flow cytometry, Alexa488-MEK5 binding to MEKK2 mutant | percent response, % at 10 µM; in the data active means percent response above about 24%, passing the limit was not always enough
Beta2AR agonist – agonists of human beta-2 adrenergic receptor inducing internalization. 340,000 tested, 0.43% active. P07550. Am2.2-beta2AR cells, FAP receptor internalization, flow cytometry. response, % (concentration not given with the values). AID 504454;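 active means response above a set limit, near 3 SD of response in nonfluorescent compounds, cut at about 42% in these data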
MEKK2wt confirm – raises or lowers MEK5 binding to wildtype human MEKK2, retest | shares compounds with MEKK3 PB1 HTS | bead flow cytometry, Alexa488-MEK5 binding to MEKK2 WT; actives lie on both sides | binding response (% of control), % at 10 µM | 5,900 tested, 2.4% active | AID 1892; in the data active means binding response below about 16% or above about 210%; inactive means in between
MEKK2mut confirm – signal of MEK5 binding to mutant human MEKK2, retest | shares compounds with MEKK3 PB1 HTS | bead flow cytometry, Alexa488-MEK5 binding to MEKK2 mutant | percent response, % at 10 µM | 5,900 tested, 2% active | AID 1893; in the data active means percent response mostly above about 71%, no sharp cut-off; inactive means mostly below about 38%;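 further: higher means compound restores mutant binding toward wildtype level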
MEKK3-MEK5 inh – confirmation of inhibitors of MEK5 binding to human MEKK3; shares compounds with MEKK3 PB1 HTS; AID 1894; bead flow cytometry, Alexa488-MEK5 binding to MEKK3; active compounds read low; binding response (% of control), % at 10 µM; 5,900 tested, 1.8% active;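 active means binding response below 72% of control, or above a set upper limit, though filed actives all read lower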;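 further: 100% = DMSO only wells and 0% = binding blocked by excess unlabeled MEK5; lower values mean stronger disruption of MEK5 binding to MEKK3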
Numbers without * were called inactive; / = no result shown; + = active, no number; [ ] = remark or other dose.

SMILES	MEKK3 PB1 HTS	GRK2 inh	MEKK2 WT-MEK5	MEKK2 mut-MEK5	Beta2AR agonist	MEKK2wt confirm	MEKK2mut confirm	MEKK3-MEK5 inh
CCOCCCn1c(=N)c(C(N)=S)cc2c(=O)n3cccc(C)c3nc21	110	15	95	6	-5	/	/	/
COc1ccc(C(=O)C2CCCN(C(=O)c3cc(C)nc(C)n3)C2)cc1OC (configuration not stated)	129*	0	112	1	-1	100	1	102
COCc1cc(C)n(CC(=O)Nc2ccccc2C(=O)OC)c(=O)c1C#N	2.0*[inhibitor]	0	2.0*[inhibitor]	-17	1	99	1	103
CC[n+]1c(/C=C2\Sc3ccccc3N2C)ccc2cccc(C)c21	47*[inhibitor]	/	/	76*	/	41	-21	83
CCOC(OCC)c1cc2ccccc2cn1	/	0	/	/	-1	/	/	/
O=C(CCCCCN1C(=O)c2cccc3cccc(c23)C1=O)NCc1cccnc1	49*[inhibitor]	1	51	-44	-8	105	6	105
Cc1ccc(SCCC(=O)NCC2CCCO2)cc1 (configuration not stated)	2.0*[inhibitor]	0	1.0*[inhibitor]	-39	5	96	1	102
COCCN1Cc2cccc(C(=O)Nc3ccc(S(=O)(=O)N4CCCCCC4)cc3)c2C1=O	92	0	91	-11	3	/	/	/
O=C(Nc1ccc(OCC(=O)N2CCC(Cc3ccccc3)CC2)cc1)c1ccco1	67*[inhibitor]	1	74	-6	-18	100	-3	101
O=C(C1=C[C@H](c2coc3ccccc3c2=O)C[C@H](OCCCCO)O1)N1CCOCC1	105	1	104	9	-11	/	/	/
O=C(NCCOc1ccc(F)cc1)C1CCC(=O)N(CCc2ccccn2)C1 (configuration not stated)	104	1	106	5	-5	/	/	/
COc1cc(C(=O)NCc2ccc(-c3nc4ccccc4s3)cc2)cc(OC)c1OC	136*	5	107	0	-13	105	2	99
NC1=NC(=O)C2(COC(c3cccnc3)OC2)S1 (configuration not stated)	91	0	95	-2	3	/	/	/
C/C=C(/CCC1NCCc2c1[nH]c1ccccc21)[Si](C)(C)C (configuration not stated)	/	/	/	/	9	/	/	/
Cc1ccc(C)c(SCC(=O)Nc2cc(C)nn2-c2ccc(F)cc2)c1	100	/	105	11	/	/	/	/
Cc1ccc(CNC(=O)/C=C/c2ccc(S(=O)(=O)NCc3ccco3)cc2)cc1	99	0	97	-2	0	/	/	/
OCCn1c(C(F)(F)F)nc2ccccc21	106	1	100	-4	-3	/	/	/
COC(=O)CCNC(=O)c1ccc2nc(Cc3ccc(OC)c(OC)c3)oc2c1	109	0	115	11	-1	/	/	/
CCCCOCCCNC(=O)c1ccc2c(c1)OCO2	105	0	110	4	-10	/	/	/
Oc1ccc(Cl)cc1C=NCCc1ccccc1	129*	2	100	0	0	101	-2	96
CCc1ccc(OCC(=O)Oc2ccc([N+](=O)[O-])cc2)cc1	39*[inhibitor]	1	50*[inhibitor]	-15	3	110	12	105
COc1ccc(CCNC(=O)c2c(O)c3ccccc3[nH]c2=O)cc1	106	2	101	10	4	/	/	/
C=CCNC(=S)N/N=C(\C)c1cc(OC)c(OC)c(OC)c1	137*	0	106	0	14	105	1	105
C#Cc1cccc(C(=O)N2CCCC(C(=O)c3ccc(OC)cc3C)C2)c1 (configuration not stated)	106	5	104	9	-1	/	/	/
Cc1ccc(C2/C=C\CC(NC(=O)OCC3c4ccccc4-c4ccccc43)CC(=O)N2Cc2ccccc2)cc1 (configuration not stated)	/	0	/	/	-2	/	/	/
SMILES	MEKK3 PB1 HTS	GRK2 inh	MEKK2 WT-MEK5	MEKK2 mut-MEK5	Beta2AR agonist	MEKK2wt confirm	MEKK2mut confirm	MEKK3-MEK5 inh
Cc1ccccc1OCCCC(=O)Nc1ccc(Br)cc1	0.0*[inhibitor]	3	0.0*[inhibitor]	-21	0	112	8	109
Cc1sc2nc(CN3CCC(C)CC3)nc(Cl)c2c1C	161*	4	111	6	/	97	-3	95
Cc1cc2cc(CN(Cc3cccs3)C(=S)NCc3ccco3)c(=O)[nH]c2cc1C	94	0	96	-2	2	/	/	/
Cc1cccc(/C=N/n2c(-c3cc(-c4ccccc4)n[nH]3)n[nH]c2=S)c1	138*	3	101	0	-1	96	-3	101
O=C(CNC(=O)c1ccc(S(=O)(=O)N2CCCC2)cc1)N/N=C/c1ccccc1Cl	73*[inhibitor]	4	69	-20	2	100	-9	102
Cc1ccc(-c2nnnn2-c2ccc(C)cc2)cc1	2.0*[inhibitor]	0	1.0*[inhibitor]	-84	-4	105	11	103
O=C(N/N=C\c1cccnc1)c1ccccc1O	103	3	109	3	-13	/	/	/
Nn1c(SCC(=O)Nc2ccc(N3CCOCC3)cc2)nnc1-c1ccccc1F	/	1	/	/	-2	/	/	/
C/C(CC(=O)Nc1cccc(Br)c1)=N\NC(=O)c1ccc(O)cc1O	111	0	107	12	8	/	/	/
CCCCCc1ccc(OCCCC[n+]2cccc(C)c2)c(CCCCC)c1	72	0	124	-10	3	/	/	/
O=C(N/N=C/c1cccnc1)c1cccs1	130*	2	121	28	-1	94	1	104
Cc1ccc(C)c(OCC(=O)NCC(c2ccco2)N2CCCCC2)c1 (configuration not stated)	/	0	/	/	6	/	/	/
O=C(/C=C/c1ccco1)N(Cc1ccc(F)cc1)C1CCS(=O)(=O)C1 (configuration not stated)	59*[inhibitor]	0	63*[inhibitor]	-17	4	97	-1	98
Cc1ccc(S(=O)(=O)N2CCC(C(=O)NCCCN3CCCCCC3)CC2)cc1	102	0	160*	25	-4	179	48	111
